Values joined by “and” are separate entries in the source; they are usually repeats but may differ in a detail not shown here. Equal values may be shown once.
What was measured:
Roseburia intestinalis = experiment: growth AUC relative to DMSO control (median of replicates) (fraction); higher = more growth (less inhibition), active = hit call of the paper; conditions: 20 µM; 24 h
In short: (§1)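 Gut bacterial monocultures were grown anaerobically at 37 °C in mGAM, starting at OD600 0.05, with 20 µM compound (1% DMSO) in round-bottom 96-well plates under pierced gas-permeable seals. OD600 was read hourly for 24 h. Area under the growth curve (minimum OD set to 0) was normalised to the plate median of DMSO controls, or to row and column medians on the industrial chemical plate. The value is the median of three biological replicates grown on separate days.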

Streptococcus salivarius = experiment: as above; conditions: 20 µM; 24 h
In short: as §1

Row | SMILES | growth AUC (Roseburia intestinalis) | growth AUC (Streptococcus salivarius)
1 | C=CCC1=C(C)C(OC(=O)C2C(C=C(C)C)C2(C)C)CC1=O (mixture of isomers) | 0.924 (inactive) | 0.953 (inactive)
2 | CCCOP(=S)(OCCC)SCC(=O)N1CCCCC1C (centres undefined) | 0.992 (inactive) | 0.953 (inactive)
3 | O=C(Nc1ccccc1)Nc1ccnc(Cl)c1 | 0.896 (inactive) | 0.844 (inactive)
4 | Cc1cc(C)nc(NC(=O)NS(=O)(=O)c2ccccc2C(=O)OC2COC2)n1 | 0.985 (inactive) | 0.909 (inactive)
5 | Cc1cnc(C2=NC(C)(C(C)C)C(=O)N2)c(C(=O)O)c1 (centres undefined) | 0.997 (inactive) | 1.03 (inactive)
6 | OCC1C(CO)C2(Cl)C(Cl)=C(Cl)C1(Cl)C2(Cl)Cl (centres undefined) | 0.953 (inactive) | 0.82 (inactive)
7 | CC#Cc1cc(C)nc(Nc2ccccc2)n1 | 1.01 (inactive) | 1.01 (inactive)
8 | CCCCC(CC)COC(=O)c1ccccc1C(=O)OCC(CC)CCCC (centres undefined) | 0.971 (inactive) | 0.967 (inactive)
9 | ClC1C(Cl)C(Cl)C(Cl)C(Cl)C1Cl (centres undefined) | 1.03 (inactive) and 1.04 (inactive) and 0.953 (inactive) | 
10 | O=C(O)c1ccc(Cl)nc1 | 1.16 (inactive) | 0.973 (inactive)
11 | CCOP(=S)(OCC)SCS(=O)C(C)(C)C (centres undefined) | 1.04 (inactive) | 1.04 (inactive)
12 | COCC(=O)N(c1c(C)cccc1C)N1CCOC1=O | 0.994 (inactive) | 1 (inactive)
13 | Cc1cc(Cl)ccc1OCC(=O)O | 1.02 (inactive) | 0.983 (inactive)
14 | CNC(=O)Oc1cc(C)cc(C(C)C)c1 | 1.06 (inactive) | 0.935 (inactive)
15 | Cc1c(COC(=O)[C@@H]2[C@H](/C=C(\Cl)C(F)(F)F)C2(C)C)cccc1-c1ccccc1 | 0.924 (inactive) | 0.949 (inactive)
16 | COc1cc(OC)nc(Oc2cccc(Oc3nc(OC)cc(OC)n3)c2C(=O)[O-])n1.[Na+] | 1.06 (inactive) | 1.01 (inactive)
17 | CSc1nc(NC(C)C)nc(NC(C)C)n1 | 1.02 (inactive) | 1.03 (inactive)
18 | Oc1ccc(Cl)c(Cl)c1Cl | 1.05 (inactive) | 0.96 (inactive)

Row | SMILES | growth AUC (Roseburia intestinalis) | growth AUC (Streptococcus salivarius)
19 | CNC(=O)O/N=C(\C)C(C)S(C)=O (centres undefined) | 0.991 (inactive) | 0.96 (inactive)
20 | CCOC(=O)OC1=C(c2cc(C)ccc2C)C(=O)NC12CCC(OC)CC2 (centres undefined) | 0.995 (inactive) | 0.987 (inactive)
21 | N#Cc1c(O)c(Cl)c(Cl)c(C#N)c1Cl | 1.06 (inactive) | 1 (inactive)
22 | O=C(O)CCCOc1ccc(Cl)cc1Cl | 0.966 (inactive) | 0.969 (inactive)
23 | Cn1cc(-c2ccccc2)c(=O)c(-c2cccc(C(F)(F)F)c2)c1 | 1.04 (inactive) | 0.986 (inactive)
24 | Cc1nnc(-c2ccccc2)c(=O)n1N | 0.97 (inactive) | 1.06 (inactive)
25 | CON(C)C(=O)Nc1ccc(Cl)cc1 | 1.02 (inactive) | 1.04 (inactive)
26 | CCOP(=S)(OCC)Oc1cc(Cl)c(SC)cc1Cl | 0.994 (inactive) | 1.01 (inactive)
27 | CCN(CC)C(=O)SCc1ccc(Cl)cc1 | 0.983 (inactive) | 0.986 (inactive)
28 | CCCCOC(=O)[C@@H](C)Oc1ccc(Oc2ccc(C#N)cc2F)cc1 | 0.997 (inactive) | 0.954 (inactive)
29 | O=C(NC(=O)c1c(F)cccc1F)Nc1cc(Cl)c(Oc2ncc(C(F)(F)F)cc2Cl)c(Cl)c1 | 1.11 (inactive) | 0.98 (inactive)
30 | CC1(C)[C@H](C(=O)O[C@H](C#N)c2cccc(Oc3ccccc3)c2)[C@@H]1C=C(Br)Br | 0.933 (inactive) | 0.914 (inactive)
31 | Cc1nc(N(C)C)nc(OC(=O)N(C)C)c1C | 0.988 (inactive) | 1 (inactive)
32 | CC(C)(C)c1ccc(CCOc2ncnc3ccccc23)cc1 | 0.901 (inactive) | 0.975 (inactive)
33 | O=NN(CCO)CCO | 0.971 (inactive) | 0.986 (inactive)
34 | C=C(C)CN(CC)c1c([N+](=O)[O-])cc(C(F)(F)F)cc1[N+](=O)[O-] | 1.01 (inactive) | 0.989 (inactive)
35 | CC1=C(C(=O)Nc2ccccc2)SCCO1 | 1.08 (inactive) | 1.08 (inactive)

— the supplement of paper PMC12669032
